Test results published in PubChem BioAssay AID1233 (SRMLSC, 2008).
Entries with a potency or affinity are not part of this list. Activity calls are given as the source filed them.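 The calls were made as follows: active = a dose-response curve fit returns a half-maximal inhibitory concentration, extrapolated values included; inactive = the fit returns no such concentration.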

The molecules below were run against HMG-CoA reductase [Enterococcus faecalis] (UniProt Q9FD70) (assay: class II HMG-CoA reductase inhibition potency – biochemical, Enterococcus faecalis, confirmation (AID 1233)). Settings: purified E. faecalis HMGR, NADPH absorbance 340 nm kinetics; series mostly up to 100 µM.

outcome, inactive:
O=C(NCC1CCCO1)C(c1cccs1)N(Cc1cccs1)C(=O)Cn1nnc(-c2cccs2)n1 (stereo not drawn)
Cc1cc(C)c(S(=O)(=O)c2ccccc2)c(OC(=O)c2c(F)cccc2F)n1
COc1ccccc1/C=C/C(=O)OCC(=O)Nc1c(F)cccc1F
CCN(CC)C(=S)NC(=O)c1cccnc1
CN(CC(=O)NCCc1ccccc1)S(=O)(=O)c1ccccc1
Cc1ccc(S(=O)(=O)N(C)Cc2ccc(-c3nnco3)cc2)cc1
CN(C)CCCN(Cc1ccccc1)C(=S)Nc1ccc(SC(F)F)cc1
Cc1cc(=O)[nH]c(SCCOc2ccc3c(c2)CCC3)n1
O=C(NN1S(=O)(=O)c2ccccc2S1(=O)=O)c1ccc(Br)cc1
CCCCCOC(=O)Cn1c(N2CCOCC2)nc2c1c(=O)[nH]c(=O)n2C
COc1ccccc1CNC(=O)C1CCCN(S(=O)(=O)c2c(C)[nH]c(=O)[nH]c2=O)C1 (stereo not drawn)
COc1ccc(Cl)cc1NC(=O)CN(c1ccccc1)S(=O)(=O)N(C)C
O=C(O)c1cc(N/N=C/C(Cl)=C/c2ccccc2)ccc1Cl
S=c1[nH]c2cc(Cl)ccc2s1
O=C(O)C(Cc1ccccc1)N1C(=O)C2CCCCC2C1=O (stereo not drawn)
O=C(CN1CCC2(CC1)OCCO2)c1ccc2cc[nH]c2c1
O=C(NCCCN1CCOCC1)c1cn(-c2ccccc2)nc1-c1cccs1
CCN(CC)CCNC(=O)C(=O)NCC1OCCN1C(=O)c1ccc2c(c1)OCO2 (stereo not drawn)
O=C(NCCCn1ccnc1)c1ccc(S(=O)(=O)N2CCOCC2)cc1
CCCCOc1ccccc1NC(=O)CC1SC(=NCC)N(CC)C1=O (stereo not drawn)
O=C(O)c1cc(-c2ccc(N3CCOCC3)cc2)nn1-c1ccccc1Cl
O=C(NCc1ccc2[nH]c3c(c2c1)CCCC3)c1ccc(S(=O)(=O)N2CCCC2)cc1
CC(C)NC(=S)N=Nc1c(O)[nH]c2ccc(C(C)C)cc12
Cc1nn2c(C(F)(F)F)cc(-c3ccc(Cl)cc3)nc2c1C(=O)N1CCOCC1
Cc1noc(C)c1CSc1nc2sc(C)c(C)c2c(=O)n1C1CCCC1
COc1cc(C#N)ccc1OCC(=O)c1ccc2c(c1)OCCO2
NS(=O)(=O)c1ccc(CCN=C(NS(=O)(=O)c2cccs2)c2ccccc2)cc1
COc1ccc(OC)c(NC(=O)NNC(=O)CCCOc2ccc(Cl)cc2C)c1
CCOC(=O)Cc1nn(Cc2ccccc2)c(=O)c2ccccc12
O=C(COc1ccccc1C(=O)N/N=C\c1ccc(O)c(O)c1)N/N=C/c1ccc(O)c(O)c1
COc1ccc(CCNC(=O)c2ccccc2Cl)cc1OC
NCCc1nnc(SCc2ccc(F)cc2)o1
Cc1cccc(C)c1N1CCN(C(=O)N2CCCCC2)CC1
O=c1cc(CSc2ccc([N+](=O)[O-])cc2)nc2sccn12
CC1CN(C(=O)c2cccc(S(=O)(=O)Nc3ccc(Cl)cc3)c2)CC(C)O1 (stereo not drawn)
Cc1ccccc1Nc1nnc(SCc2nc3ccccc3c(=O)[nH]2)s1
COc1ccccc1NC(=S)N1CCCc2ccccc21
Cc1ccc(NC(=O)C(=O)NCc2ccc(/C=N/NC(=O)c3c(C)nc4cc(C)ccn34)o2)cc1
